Inconclusive results are not listed. The source made the active and inactive calls. Unless noted, calls follow the shape of the full dose curve.
Key:
[1] = Nuclear factor erythroid 2-related factor 2/antioxidant responsive element (Nrf2/ARE) small molecule agonists: qHTS cell viability counter screen in human keratinocytes (AID 1919968; active = well fitted curve in the direction sought with a large enough effect in the repeat runs; an effect the other way counts as inactive or inconclusive; also: nearly all actives have a fitted effect of over 55% in size)
Summary of the method: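 KeratinoSens cells (HaCaT keratinocytes stably carrying an ARE-luciferase reporter) were seeded at 1,500 cells/well and rested 5 h at 37 C/5% CO2. They were then exposed to compounds in DMSO for 23 h. Viability was read by CellTiter-Fluor fluorescence after 1 h.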

[2] = Nuclear factor erythroid 2-related factor 2/antioxidant responsive element (Nrf2/ARE) small molecule agonists: luciferase reporter gene qHTS assay in human keratinocytes (AID 1919969); also: nearly all actives have a fitted effect of over 35% in size
[3] = biological target: Gonadotropin-releasing hormone receptor (Homo sapiens) (UniProt P30968); assay: Human gonadotropin-releasing hormone receptor (GnRHR) small molecule agonists, calcium flux assay in GnRHR-HEK293 cells (AID 1920063); also: nearly all actives have a fitted effect of over 35% in size
Summary of the method: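 HEK293 cells stably expressing human GnRHR were plated 18 h at 37 °C, loaded with calcium dye 1 h at 37 °C, then given compound in agonist mode; fluorescence (Ex/Em 480/540) read kinetically for 3 min at 1 s intervals.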

[4] = biological target: KiSS-1 receptor (Homo sapiens) (UniProt Q969F8); assay: Human kisspeptin (KISS1R) small molecule agonists, calcium flux assay in KISS1R-HEK293 cells (AID 1920064; active = well fitted curve in the direction sought with a large enough effect in the repeat runs; an effect the other way counts as inactive or inconclusive)
Summary of the method: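 HEK293 cells stably expressing human KISS1R were plated 18 h at 37 °C, loaded with calcium dye for 1 h at 37 °C, then given compound by pin tool. Fluorescence (Ex/Em 480/540) was read kinetically for 3 min.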

[5] = G protein-coupled receptor (GPCR) small molecule agonists, calcium flux assay: HEK293 wild type cell line counter screen (AID 1920065)
Summary of the method: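 Cells were plated and cultured 18 h at 37 C/5% CO2, then loaded with calcium dye for 1 h at 37 C. Compounds in DMSO were pin-transferred in agonist mode, and fluorescence (Ex/Em 480/540) was read kinetically for 3 min at 1 s intervals.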

[6] = p53 small molecule agonists, cell-based qHTS assay with human liver microsomes (AID 1963577)
Summary of the method: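 Fluorescence of the beta-lactamase reporter in p53RE-bla cells, detected with LiveBLAzer substrate (2 h, room temperature, dark), served as the read-out after 16 h compound exposure at 37 C with human liver microsomes and NADPH, each 0.5 mg/mL final.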

[7] = p53 small molecule agonists, cell-based qHTS assay with rat liver microsomes (AID 1963578)
Summary of the method: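 Cells carrying a p53 response element–beta-lactamase reporter were plated and rested 5 h, then dosed with compound in DMSO plus rat liver microsomes and NADPH, each at 0.5 mg/mL final. After 16 h at 37 C, LiveBLAzer substrate was added for 2 h.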

[8] = p53 small molecule agonists, cell-based qHTS assay with human liver microsomes: qHTS cell viability counter screen (AID 1963579); also: nearly all actives have a fitted effect of over 45% in size
Summary of the method: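 Cytotoxicity counter screen: p53RE-bla, 4,000 cells/well; 5 h settle, 37 C/5% CO2; cpd + HLM 0.5 mg/mL + NADPH 0.5 mg/mL (final); 16 h, 37 C; CellTiter-Glo, 30 min RT, luminescence.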

[9] = p53 small molecule agonists, cell-based qHTS assay: qHTS cell viability counter screen (AID 1963581); also: nearly all actives have a fitted effect of over 45% in size
Summary of the method: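 p53RE-bla HCT-116 cells were exposed to compounds for 16 h at 37 C; after the beta-lactamase FRET read in the same wells, CellTiter-Glo was added and luminescence (intracellular ATP) read after 30 min at room temperature.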

[10] = p53 small molecule agonists, cell-based qHTS assay (AID 1963582; active = well fitted activation curve with a large enough effect in the signal ratio in the repeat runs, not every such curve was filed as active; the % refers to the signal ratio)
Summary of the method: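 p53RE-bla beta-lactamase reporter cells rested 5 h at 37 C/5% CO2, then received compounds in DMSO by pin transfer and were incubated 16 h at 37 C. LiveBLAzer B/G FRET substrate was loaded for 2 h at room temperature before fluorescence reading.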

[11] = biological target: 5-hydroxytryptamine receptor 2A (Homo sapiens) (UniProt P28223); assay: 5-hydroxytryptamine receptor 2A (HTR2A) small molecule antagonists, cell-based qHTS assay (AID 1963586); also: nearly all actives have a fitted effect of over 45% in size
Summary of the method: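 Antagonist-mode intracellular calcium assay: DOI (4 nM) added after 5 min compound pre-incubation at room temperature to dye-loaded HTR2A-CHO cells. Fluorescence followed for 3 min, sampled every second.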

[12] = biological target: 5-hydroxytryptamine receptor 2A (Homo sapiens) (UniProt P28223); assay: 5-hydroxytryptamine receptor 2A (HTR2A) small molecule agonists, cell-based qHTS assay (AID 1963587); also: nearly all actives have a fitted effect of over 30% in size
Summary of the method: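 HTR2A-CHO cells, plated 18 h at 37 C/5% CO2, dye-loaded 1 h at 37 C; compounds in DMSO added by pin tool (agonist mode). Intracellular calcium flux read as kinetic fluorescence on FDSS over 2 min at 1 s intervals.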

[13] = biological target: Muscarinic acetylcholine receptor M1 (Homo sapiens) (UniProt P11229); assay: Cholinergic receptor muscarinic 1 (CHRM1) small molecule antagonists, cell-based qHTS assay (AID 1963588); also: nearly all actives have a fitted effect of over 40% in size
Summary of the method: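 CHRM1-CHO calcium-flux assay, antagonist mode. Cells were seeded 18 h, dye-loaded 1 h at 37 C and given compound for 5 min at RT, then acetylcholine was added at 50nM. FDSS fluorescence was read 3 min; 15 concentrations, three runs.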

[14] = biological target: Muscarinic acetylcholine receptor M1 (Homo sapiens) (UniProt P11229); assay: Cholinergic receptor muscarinic 1 (CHRM1) small molecule agonists, cell-based qHTS assay (AID 1963589); also: nearly all actives have a fitted effect of over 35% in size
Summary of the method: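 CHO cells stably expressing human CHRM1, seeded 18 h at 37 C/5% CO2, dye-loaded 1 h at 37 C, then given compound in agonist mode; intracellular calcium fluorescence read kinetically at 1 s intervals. Fifteen concentrations, three independent runs.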

[15] = cAMP Responsive Elements (CRE) small molecule agonists, cell-based qHTS assay (AID 1963590)
Summary of the method: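 CRE-bla HEK 293T cells in DMEM with 10% dialyzed FBS, NEAA, pyruvate and 25 mM HEPES were plated 18 h at 37 C/5% CO2, then exposed to compounds in DMSO for 3 h before LiveBLAzer B/G FRET substrate addition.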

[16] = cAMP Responsive Elements (CRE) small molecule antagonists, cell-based qHTS assay (AID 1963591; active = well fitted inhibition curve with a large enough effect in the signal ratio in the repeat runs, not every such curve was filed as active; the % refers to the signal ratio)
Summary of the method: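 CRE-bla HEK293T cells were plated 18 h at 37 °C/5% CO2, pinned with compound in DMSO, then stimulated with NKH477 at 0.25 uM final for 3 h. LiveBLAzer B/G FRET substrate was added and plates incubated 2 h at room temperature.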

[17] = biological target: Beta-2 adrenergic receptor (Homo sapiens) (UniProt P07550); assay: Adrenergic beta2 receptor (ADRB2) small molecule antagonists, cell-based qHTS assay (AID 1963592); also: series mostly up to about 92 µM; nearly all actives have a fitted effect of over 50% in size
Summary of the method: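 Cells (CHO, stable ADRB2 overexpression) incubated 18-20hr at 37C; compounds added from DMSO; agonist mix (1nM isoproterenol, 100uM IBMX, 25uM Ro-20-1724) added; 0.5hr RT; d2-cAMP and anti-cAMP-cryptate added; 1hr RT; 665/615 nm read.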

[18] = biological target: D(2) dopamine receptor (Homo sapiens) (UniProt P14416); assay: Dopamine D2 receptor (DRD2) small molecule agonists, cell-based qHTS assay (AID 1963594); also: nearly all actives have a fitted effect of over 35% in size
Summary of the method: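 HEK293 cells stably expressing DRD2 were cultured 24 h at 37 C, then given Ro20-1724 (0.1 mM final) and compounds for 10 min at room temperature. NKH477 (200nM) was then added for 30 min. cAMP was read by HTRF.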

[19] = biological target: D(2) dopamine receptor (Homo sapiens) (UniProt P14416); assay: Dopamine D2 receptor (DRD2) small molecule antagonists, cell-based qHTS assay (AID 1963595; active = well fitted inhibition curve with a large enough effect in the signal ratio in the repeat runs, with a control signal flat; the % refers to the signal ratio)
Summary of the method: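 Antagonism was scored as restored cAMP in HEK293-DRD2 cells. These cells were stimulated with 200 nM NKH477 and 12 nM quinpirole for 30 min at room temperature, in the presence of 0.1 mM Ro20-1724.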

[20] = p53 small molecule agonists, cell-based qHTS assay with rat liver microsomes: qHTS cell viability counter screen (AID 1963580); also: nearly all actives have a fitted effect of over 45% in size
Summary of the method: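 p53RE-bla HCT-116 cells (4,000/well) rested 5 h at 37 C, then given Tox21 compounds in DMSO with rat liver microsomes (0.5 mg/mL final) plus NADPH (0.5 mg/mL final) for 16 h at 37 C. Viability read by CellTiter-Glo luminescence after 30 min at room temperature.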

Measured: Potency

Chain of Gonadotropin-releasing hormone receptor (Homo sapiens) (P30968 whole entry, looked up): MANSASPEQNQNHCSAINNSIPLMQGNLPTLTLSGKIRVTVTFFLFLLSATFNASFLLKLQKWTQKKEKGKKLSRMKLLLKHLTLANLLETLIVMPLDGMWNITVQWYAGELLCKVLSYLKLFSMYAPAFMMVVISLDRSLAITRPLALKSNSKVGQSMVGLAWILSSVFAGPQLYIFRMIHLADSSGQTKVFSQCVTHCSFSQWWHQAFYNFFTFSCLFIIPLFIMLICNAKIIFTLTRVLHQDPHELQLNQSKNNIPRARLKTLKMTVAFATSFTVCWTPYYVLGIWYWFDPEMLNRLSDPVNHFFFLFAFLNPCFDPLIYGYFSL
Chain of Muscarinic acetylcholine receptor M1 (Homo sapiens) (P11229 whole entry, looked up): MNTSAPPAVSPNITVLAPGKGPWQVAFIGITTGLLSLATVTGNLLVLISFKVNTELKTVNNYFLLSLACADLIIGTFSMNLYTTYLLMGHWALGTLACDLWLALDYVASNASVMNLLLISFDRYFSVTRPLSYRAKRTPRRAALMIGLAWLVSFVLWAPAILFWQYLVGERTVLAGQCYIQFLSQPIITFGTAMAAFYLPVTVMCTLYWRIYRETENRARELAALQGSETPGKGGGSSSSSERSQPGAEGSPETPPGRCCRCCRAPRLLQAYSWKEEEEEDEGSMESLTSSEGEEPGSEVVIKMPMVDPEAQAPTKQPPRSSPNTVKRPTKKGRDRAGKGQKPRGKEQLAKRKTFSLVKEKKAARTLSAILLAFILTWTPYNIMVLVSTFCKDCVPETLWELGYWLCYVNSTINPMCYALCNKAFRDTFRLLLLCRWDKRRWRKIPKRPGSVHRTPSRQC
Chain of 5-hydroxytryptamine receptor 2A (Homo sapiens) (P28223 whole entry, looked up): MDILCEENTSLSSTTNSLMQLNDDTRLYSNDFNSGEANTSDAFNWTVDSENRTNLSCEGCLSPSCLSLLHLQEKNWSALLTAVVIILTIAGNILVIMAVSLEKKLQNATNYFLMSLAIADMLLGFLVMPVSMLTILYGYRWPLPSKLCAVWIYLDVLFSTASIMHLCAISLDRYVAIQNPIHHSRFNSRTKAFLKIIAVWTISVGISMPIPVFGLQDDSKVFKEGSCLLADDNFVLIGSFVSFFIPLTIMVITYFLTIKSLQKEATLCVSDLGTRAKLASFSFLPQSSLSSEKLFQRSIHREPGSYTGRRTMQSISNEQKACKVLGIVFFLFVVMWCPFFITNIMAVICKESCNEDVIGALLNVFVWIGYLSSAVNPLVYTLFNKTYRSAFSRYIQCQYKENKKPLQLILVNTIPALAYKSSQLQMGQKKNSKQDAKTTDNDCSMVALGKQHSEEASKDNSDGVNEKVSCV
Chain of D(2) dopamine receptor (Homo sapiens) (P14416 whole entry, looked up): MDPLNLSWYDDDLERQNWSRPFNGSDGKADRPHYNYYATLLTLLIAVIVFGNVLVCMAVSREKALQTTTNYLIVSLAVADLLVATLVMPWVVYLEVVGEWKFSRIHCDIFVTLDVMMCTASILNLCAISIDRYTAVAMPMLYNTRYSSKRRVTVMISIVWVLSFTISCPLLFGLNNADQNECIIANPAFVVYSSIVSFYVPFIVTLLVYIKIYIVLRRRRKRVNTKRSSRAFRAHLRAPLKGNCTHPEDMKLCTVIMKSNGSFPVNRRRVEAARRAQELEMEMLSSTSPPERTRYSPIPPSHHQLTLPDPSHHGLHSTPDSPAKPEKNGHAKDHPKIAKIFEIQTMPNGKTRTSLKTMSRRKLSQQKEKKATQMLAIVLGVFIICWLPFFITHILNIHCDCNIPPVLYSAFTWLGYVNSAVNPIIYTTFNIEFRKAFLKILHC
Chain of Beta-2 adrenergic receptor (Homo sapiens) (P07550 whole entry, looked up): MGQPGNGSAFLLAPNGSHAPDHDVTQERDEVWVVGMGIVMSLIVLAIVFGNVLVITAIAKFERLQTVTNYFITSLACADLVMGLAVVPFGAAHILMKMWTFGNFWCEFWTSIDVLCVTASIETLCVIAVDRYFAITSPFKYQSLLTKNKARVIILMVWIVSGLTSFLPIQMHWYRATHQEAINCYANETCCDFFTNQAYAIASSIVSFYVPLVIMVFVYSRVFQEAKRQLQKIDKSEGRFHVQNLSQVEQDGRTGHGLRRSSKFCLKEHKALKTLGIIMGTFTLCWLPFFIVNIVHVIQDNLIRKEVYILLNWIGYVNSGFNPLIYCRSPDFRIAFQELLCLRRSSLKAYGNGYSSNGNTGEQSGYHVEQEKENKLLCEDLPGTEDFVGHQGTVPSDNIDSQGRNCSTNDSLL
Chain of KiSS-1 receptor (Homo sapiens) (Q969F8 whole entry, looked up): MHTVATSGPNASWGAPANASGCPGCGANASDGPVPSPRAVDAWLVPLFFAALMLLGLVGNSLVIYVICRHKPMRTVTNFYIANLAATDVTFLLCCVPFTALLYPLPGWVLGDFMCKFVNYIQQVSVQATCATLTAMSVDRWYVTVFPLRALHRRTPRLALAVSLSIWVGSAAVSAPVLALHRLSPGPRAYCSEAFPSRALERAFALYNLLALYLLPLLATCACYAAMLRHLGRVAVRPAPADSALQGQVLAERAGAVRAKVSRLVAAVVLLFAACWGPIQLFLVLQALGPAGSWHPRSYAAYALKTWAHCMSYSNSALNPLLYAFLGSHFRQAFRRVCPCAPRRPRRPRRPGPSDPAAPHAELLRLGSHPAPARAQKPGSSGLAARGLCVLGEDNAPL

CNC1(C)C2CCC(C2)C1(C)C (centres undefined)
not listed: [20]
inactive: all other assays above

COc1ccc(C#N)cc1
not listed: [9] | [11]
inactive: all other assays above

CC1CCC(C(C)(C)O)CC1 (centres undefined)
not listed: [20]
inactive: all other assays above

COC(=O)CCC(=O)O
not listed: [9] | [12]
inactive: all other assays above

CC(Cl)COP(=O)(OCC(C)Cl)OCC(C)Cl (centres undefined)
not listed: [9]
inactive: all other assays above

COC(=O)CC(C(C)=O)C(=O)OC (centres undefined)
not listed: [9] | [18]
inactive: all other assays above

Cn1c(=O)c2[nH]c(Br)nc2n(C)c1=O
not listed: [9] | [12]
inactive: all other assays above
